Results on 90 molecules are retold here after PubChem BioAssay AID449739 (Vanderbilt High Throughput Screening Facility, 2010).

Hit rate of the full screen: of about 100,000 compounds, about 4,200 (4.2%) were called active. What follows is part of a selection rich in actives, with near analogues and random picks from the rest. Values without a mark were called inactive.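 How the source made its calls: active means single-dose well whose peak fluorescence ratio is a statistical outlier from its plate by either plate-standardised score or position-corrected B-score; inactive means the rest.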

In the test the target is Voltage-dependent T-type calcium channel subunit alpha-1H (Homo sapiens) (UniProt O95180). Put plainly: Cav3.2 calcium influx blockers – cell-based, Fluo-4 calcium fluorescence, FDSS, MLSMR library, primary screen (AID 449739). The conditions noted are these: Cav3.2-expressing cells, at 10 µM, stronger effect = lower value.
Voltage-dependent T-type calcium channel subunit alpha-1H (Homo sapiens), sequence (O95180 whole entry, looked up): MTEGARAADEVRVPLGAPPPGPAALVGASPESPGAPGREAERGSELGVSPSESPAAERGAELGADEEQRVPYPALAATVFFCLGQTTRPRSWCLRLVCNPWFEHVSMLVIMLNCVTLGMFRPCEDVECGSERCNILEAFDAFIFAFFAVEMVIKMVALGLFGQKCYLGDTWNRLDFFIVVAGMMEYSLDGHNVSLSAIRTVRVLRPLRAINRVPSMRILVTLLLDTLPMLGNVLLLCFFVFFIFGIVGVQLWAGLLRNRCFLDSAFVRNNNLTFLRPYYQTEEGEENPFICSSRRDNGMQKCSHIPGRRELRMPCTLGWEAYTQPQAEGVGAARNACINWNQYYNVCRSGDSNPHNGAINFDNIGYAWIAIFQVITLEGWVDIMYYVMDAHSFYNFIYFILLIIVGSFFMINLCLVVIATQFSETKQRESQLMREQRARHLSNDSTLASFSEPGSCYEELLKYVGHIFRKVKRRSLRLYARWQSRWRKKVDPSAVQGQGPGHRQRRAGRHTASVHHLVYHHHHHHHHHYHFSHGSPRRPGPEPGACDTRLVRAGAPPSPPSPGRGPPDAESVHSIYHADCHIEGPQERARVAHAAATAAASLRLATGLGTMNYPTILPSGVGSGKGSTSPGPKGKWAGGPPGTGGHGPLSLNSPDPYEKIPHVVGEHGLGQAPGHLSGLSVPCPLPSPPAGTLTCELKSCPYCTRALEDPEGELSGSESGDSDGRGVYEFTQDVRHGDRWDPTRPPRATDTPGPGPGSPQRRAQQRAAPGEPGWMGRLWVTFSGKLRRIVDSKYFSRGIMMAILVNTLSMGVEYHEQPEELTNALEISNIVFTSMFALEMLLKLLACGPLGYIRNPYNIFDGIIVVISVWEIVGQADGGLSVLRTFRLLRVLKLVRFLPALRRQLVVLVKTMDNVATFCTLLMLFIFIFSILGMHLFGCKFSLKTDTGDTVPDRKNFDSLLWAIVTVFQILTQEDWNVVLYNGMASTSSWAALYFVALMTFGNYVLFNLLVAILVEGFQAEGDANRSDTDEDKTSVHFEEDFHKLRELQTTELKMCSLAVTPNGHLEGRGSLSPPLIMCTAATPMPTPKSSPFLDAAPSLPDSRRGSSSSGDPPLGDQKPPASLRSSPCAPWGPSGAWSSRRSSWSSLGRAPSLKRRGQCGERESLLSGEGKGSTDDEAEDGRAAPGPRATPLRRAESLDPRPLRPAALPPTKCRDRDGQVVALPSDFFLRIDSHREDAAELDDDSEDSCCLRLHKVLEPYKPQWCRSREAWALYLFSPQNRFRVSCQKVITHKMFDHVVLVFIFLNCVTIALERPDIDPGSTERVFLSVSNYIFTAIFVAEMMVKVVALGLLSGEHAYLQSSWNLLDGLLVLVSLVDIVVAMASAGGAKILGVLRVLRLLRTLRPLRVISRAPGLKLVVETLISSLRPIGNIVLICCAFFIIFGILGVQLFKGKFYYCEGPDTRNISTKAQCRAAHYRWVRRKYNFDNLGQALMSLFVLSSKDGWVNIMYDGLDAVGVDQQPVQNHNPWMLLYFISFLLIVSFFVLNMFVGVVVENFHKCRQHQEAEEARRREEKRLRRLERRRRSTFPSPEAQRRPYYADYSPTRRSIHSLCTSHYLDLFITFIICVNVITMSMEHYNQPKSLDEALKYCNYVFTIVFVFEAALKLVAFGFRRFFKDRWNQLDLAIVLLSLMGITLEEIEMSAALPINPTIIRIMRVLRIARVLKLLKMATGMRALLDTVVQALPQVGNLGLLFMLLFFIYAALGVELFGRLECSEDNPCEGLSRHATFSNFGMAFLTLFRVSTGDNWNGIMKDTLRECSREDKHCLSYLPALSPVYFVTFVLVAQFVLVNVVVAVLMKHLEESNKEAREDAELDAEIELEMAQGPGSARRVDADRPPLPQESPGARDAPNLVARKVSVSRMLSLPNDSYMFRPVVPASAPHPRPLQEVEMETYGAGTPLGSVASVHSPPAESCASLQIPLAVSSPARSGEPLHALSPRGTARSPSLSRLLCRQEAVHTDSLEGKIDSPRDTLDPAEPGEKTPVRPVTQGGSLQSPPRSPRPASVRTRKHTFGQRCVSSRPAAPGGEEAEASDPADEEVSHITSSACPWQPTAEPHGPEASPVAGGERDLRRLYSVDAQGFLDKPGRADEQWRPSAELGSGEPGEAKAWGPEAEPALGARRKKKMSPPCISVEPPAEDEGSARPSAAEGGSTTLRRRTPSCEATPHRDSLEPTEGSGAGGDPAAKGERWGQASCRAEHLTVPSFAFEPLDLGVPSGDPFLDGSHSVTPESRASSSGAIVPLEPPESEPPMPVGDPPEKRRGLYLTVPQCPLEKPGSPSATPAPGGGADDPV
For `O=C(NCCc1ccccc1)c1ccc(OCCOc2ccccc2)cc1`, the B-score is -0.578.
As for `COC(=O)c1ccc(NC(=O)CSc2nnc(Cc3cccn3C)n2-c2ccc(F)cc2)cc1`, the B-score was -9.38 (active).
For `COc1cccc(NC(=S)N(CCc2c(C)[nH]c3ccccc23)Cc2ccco2)c1`, the B-score was -2.67.
As to `COc1ccc(Br)cc1/C=N/n1c(C)nnc1C`, the B-score was 0.564.
As for `CCOc1[nH]n(-c2ccc(Cl)cc2)c(=O)c1C=Nc1ccc(O)cc1`, the figure is -0.0117; as for `O=c1c2ccccc2nc(N/N=C/c2ccccc2)n1O`, -5.17 (active); as for `CCn1c(CNc2ccc(OC)cc2)nnc1SCC(=O)c1ccc(OC)cc1`, 0.231.
For `O=C(NCc1ccccc1)c1onc(CSc2ccncc2)c1C(=O)NCc1ccccc1`, the B-score is -0.591.
Regarding `C/C=C(/C)C(=O)Nc1cccc(C2=NOC3(C2)C[C@@H](C(N)=O)N(C(=O)C2(C)CC2)C3)c1` (stereo not given in full), the B-score is -0.695.
On to `CCCC(=O)N1CCc2[nH]c3ccccc3c2C1`, for which the B-score is 1.88.
The figure for `CCOc1cccc(C(=O)Nc2cnn(Cc3ccccc3)c2)c1` is -0.985.
`COc1cc(Br)cc(/C=N/c2ncn[nH]2)c1O`: the B-score was -3.11 (active).
The figure for `CCCOc1ccc(N2C(=O)CC(N(CCc3ccc(S(N)(=O)=O)cc3)C(C)=O)C2=O)cc1` (stereo not given) is -0.148; for `C=C1CCN([C@H](C(=O)NCc2cc(OC)c(OC)c(OC)c2)C(C)C)S(=O)(=O)c2ccccc21` it is 1.03.
Take `COC(=O)C1=C(C(=O)OC)[C@@H]2N(C)c3ccccc3[C@@]23C[C@@H](C(=O)OC)N(C(=O)c2ccco2)C3=N1`: the B-score is 0.92.
On to `Cc1cc(N2C(=O)C(=O)/C(=C(/O)c3ccc(Cl)cc3)C2c2cccc(Br)c2)no1` (stereo not given), for which the B-score is -7.89 (active).
Turning to `CC(C)(C)c1ccc(C(=O)NNC(=O)Cc2ccccc2)cc1`, the B-score was 0.185.
The figure for `O=C(NCCc1ccc2c(c1)OCCO2)c1cc2ccccc2o1` is -3.85 (active); for `Cc1ccc(C)n1C(Cc1ccccc1)C(=O)O` (stereo not given) it is 1.91.
As for `O=C(NCCSCc1ccccc1)c1ccc(Cl)c(S(=O)(=O)N2CCOCC2)c1`, the figure is -3.48; as for `Cc1ccc(-n2c(C)cc(/C=C(\C#N)C(=O)NCC3CCCO3)c2C)cc1` (stereo not given), -1.95.
The figure for `O=C(N/N=C/c1ccc(O)c(O)c1)C1c2ccccc2Oc2ccccc21` is 1.05.
For the molecule `O=C(NCc1ccccc1)[C@H]1C[C@@H]1[C@H](NP(=O)(c1ccccc1)c1ccccc1)c1ccccc1`, the B-score is -4.19 (active).
As for `COc1cccc(NC(=O)CN(C)S(=O)(=O)c2ccc(C)cc2)c1`, the figure is 0.446; as for `Cc1ccc(N2C(=O)C(Cc3ccccc3)NC2=S)cc1` (stereo not given), 0.262.
As for `C#CCOCCOCCOCCNc1nc(N2CCN(C(=O)[C@H](CCC(=O)O)n3cc(C(N)CO)nn3)CC2)nc(N2CCN(C(=O)[C@H](Cc3ccc(O)cc3)n3cc(C(N)[C@H](C)CC)nn3)CC2)n1` (stereo not given in full), the figure is -0.353; as for `C/C(=N/NC(=O)c1ccc(NC(=O)c2ccc(F)cc2)cc1)c1ccccc1`, 0.425; as for `O=C(CCCn1c(=O)[nH]c2cc(Cl)ccc2c1=O)NCCN1CCN(c2ccccc2)CC1`, 0.27.
In the case of `COC(=O)C1=C(Nc2ccc(C)cc2)C=C(C)C(C(=O)OC)C1c1ccc(F)cc1` (stereo not given), the B-score is -5.1 (active).
The figure for `CCCn1c(C)cc(C(=O)COC(=O)c2c(C)nn(-c3ccccc3)c2C)c1C` is -3.42; for `CC(=O)c1cnn(-c2cc(Oc3ccc(F)cc3)ncn2)c1C` it is -0.109; for `COc1ccc(-c2cc(C(=O)n3cnc4ccccc43)c3ccccc3n2)cc1` it is -0.0392.
In the case of `CC(=O)NC(Cc1c[nH]c2ccccc12)C(=O)O` (stereo not given), the B-score was 1.52.
The figure for `CCCC(=O)Nc1c(O)c2ccccc2[nH]c1=O` is -0.361; for `CCCCn1ccnc1C(=O)c1cccc(S(=O)(=O)N2c3ccccc3CC2C)c1` (stereo not given) it is -5.72 (active); for `COc1cc(OC)c2ccc(=O)oc2c1C(CCN1CCN(c2ccccc2)CC1)c1ccc2c(c1)OCO2` (stereo not given) it is -0.318.
As for `CCOC(=O)C1=C(CSc2nccn2C)NC(=O)NC1c1ccc(OC)cc1` (stereo not given), the B-score was 0.905.
Turning to `CC(C)(C)OC(=O)NCCCC1=CC2=CC(=O)C(C)(OC(=O)c3ccco3)C(=O)C2=CO1` (stereo not given), the B-score is 0.291.
For the molecule `CCCCn1c(CCCNC(=O)CC)nc2ccccc21`, the B-score was 1.14.
As for `CSc1ccc(S(=O)(=O)Nc2cccc(F)c2)cc1`, the figure is -4.09 (active); as for `CC(=O)c1sc(NC(=O)c2cccc3ccccc23)nc1C`, -0.12; as for `CCOC(=O)N1CCN(C(=O)CN(c2ccc(C)c(C)c2)S(=O)(=O)c2ccccc2)CC1`, -1.16.
As for `CN(C)c1ccc(NC(=S)N(CCc2ccccc2)C2CC(=O)N(c3c(Cl)cccc3Cl)C2=O)cc1` (stereo not given), the figure is -7.09 (active); as for `COC(=O)C(C)n1cnc2c(nnn2-c2cccc(Cl)c2)c1=O` (stereo not given), -0.438.
Take `NC(=O)CC[C@@H]1NC(=O)[C@H](CO)NC(=O)c2cc([N+](=O)[O-])cc(I)c2NCC[C@@H](C(N)=O)NC1=O`: the B-score was 0.984.
As for `COC(=O)c1sccc1NC(=O)CSc1ccccc1NS(=O)(=O)c1cc(Cl)ccc1Cl`, the figure is -4.82 (active); as for `CCn1c(Cc2ccccc2)nnc1SCC(=O)Nc1ccccc1`, 0.0752.
The figure for `CC(N=Cc1nc(-c2ccccc2)oc1O)c1ccccc1` (stereo not given) is -4.84 (active); for `COc1ccc(C(=O)Nc2ccc(S(=O)(=O)NC(C)C)cc2)cc1` it is 1.46; for `CCc1ccc2ncc(C(=O)c3ccccc3)c(N3CCOCC3)c2c1` it is -0.907.
Turning to `NC(=O)N1CCCC1C(=O)Nc1ccc(Cl)c(Cl)c1` (stereo not given), the B-score was -0.377.
The figure for `CCOC(=O)Cc1csc(NC(=O)CSc2nc(C)cc(=O)[nH]2)n1` is -5.95 (active); for `N#Cc1c(C(F)(F)F)cc(-c2ccccc2)nc1SCC(=O)N1CCOCC1` it is 1.07.
For `COc1cc(/C=C/CO)cc(OC)c1O[C@@H]1O[C@H](CO)[C@@H](O)[C@H](O)[C@H]1O`, the B-score was 0.144.
`O=C(CCc1ccc(S(=O)(=O)NC2CCCCC2)cc1)NCc1ccccc1`: the B-score is -2.7.
`C/C(=N\NC(=O)c1ccccc1C)c1ccc(N2CCOCC2)cc1`: the B-score is -0.0283.
In the case of `Cc1ccc(-n2c(SCC(=O)Nc3ccc4c(c3)OCO4)nnc2-c2ccoc2C)cc1`, the B-score was -0.45.
For the molecule `CCS(=O)(=O)n1nc(-c2ccc(OC)cc2)nc1SC`, the B-score was -0.316.
On to `Cn1c(=O)n(C)c2cc(/C=N/NC(=O)c3cccc(Br)c3)ccc21`, for which the B-score is 1.83.
For the molecule `CCOC(=O)CN1C(=O)C(=O)c2cc(C)ccc21`, the B-score is 0.0584.
As for `COc1ccc(OCC(=O)NN2Cc3ccccc3C2=N)cc1`, the figure is 0.0596; as for `Cc1ccc(C)c(NC(=O)C2CC(=O)N(C(C)C)C2)c1` (stereo not given), -0.00724.
The figure for `O=C(Cc1c[nH]c2ccccc12)OCCOC(=O)Cc1c[nH]c2ccccc12` is -6.55 (active); for `COc1ccccc1N(C)S(=O)(=O)c1ccc(C(=O)N2CCC(C(N)=O)CC2)cc1` it is -0.0467.
As for `COC(=O)C1(O)CC(C(C)C)=NN1C(=O)c1ccc(Cl)cc1` (stereo not given), the figure is -0.542; as for `COc1cccc(/C=N/NC(=O)C(=O)N2CCCC2)c1`, 1.2; as for `CCOc1ccc2nc(NCCNS(=O)(=O)c3ccccc3)c(C#N)cc2c1`, 0.364.
Regarding `CC(/C=C/C1(O)C(C)CC(=O)CC1(C)C)OC1OC(CO)C(O)C(O)C1O` (stereo not given), the B-score is 0.424.
The figure for `COc1ccc(Cl)cc1NC(=O)CN(C)C(=O)CNC(=O)C12CC3CC(CC(C3)C1)C2` is -3.51 (active); for `CCCCOC(=O)Cn1c(=N)n(CCN(CC)CC)c2ccccc21` it is 0.824.
On to `N#Cc1nc(Cc2cccc3ccccc23)oc1NCc1ccc2c(c1)OCO2`, for which the B-score is -7.29 (active).
As to `Cc1nc(-c2ccc(Cl)cc2)sc1C1(C)CC(c2ccc(Br)cc2)=NO1` (stereo not given), the B-score is -0.405.
The figure for `COC(=O)C1C(=O)NCC1c1ccc(OC)cc1` (stereo not given) is 0.134; for `CC(C)C(NS(=O)(=O)c1cccs1)C(=O)Nc1nc(C(C)(C)C)cs1` (stereo not given) it is -3.54.
As for `CCCc1nc2ccccc2c(=O)n1/N=C/c1ccc(O)c(O)c1`, the B-score is 0.0906.
`CNC(C)C#Cc1ccc2sc3cc(OC)c(OC)cc3c(=O)c2c1` (stereo not given): the B-score was -1.08.
As for `O=C(NCCCCCCCCCNC(=O)C(F)(F)F)C(F)(F)F`, the B-score is -0.288.
In the case of `COC(=O)C1=C(Nc2ccc(OC)cc2)C=C(C)C(C(=O)OC)C1c1ccc(C)cc1` (stereo not given), the B-score was -5.75 (active).
In the case of `COc1c(O)cc2oc(-c3ccc(O)c(O)c3)cc(=O)c2c1O`, the B-score was 1.78.
Take `CCCC(=O)Nc1nc2ccc(NC(=O)c3cccnc3)cc2s1`: the B-score was -0.392.
As for `COc1cccc(NC(=O)c2ccccc2SC)c1`, the B-score is 0.424.
For the molecule `CCO[C@@H]1OC(C(=O)NCc2nc3ccccc3[nH]2)=C[C@H](C2CCCCC2)[C@H]1CCCO`, the B-score is -0.192.
As for `Cc1cccc(OCCCC(=O)Nc2ccc(S(=O)(=O)N3CCCC3)cc2)c1`, the figure is -4.11.
Consider `c1ccc(-c2nnc(SCc3nc4ccccc4[nH]3)o2)cc1`, for which the B-score was -1.58.
Regarding `N#Cc1ccc(-c2ccc(F)cc2)nc1Sc1ccccc1`, the B-score is -0.0447.
As for `O=C(COc1ccc2c(C(F)(F)F)cc(=O)oc2c1)Nc1ccc2c(c1)OCCO2`, the figure is -0.232; as for `Clc1ccc(Cn2ncc3c(NCc4cccnc4)ncnc32)cc1`, -4.69 (active); as for `N=c1c2c(-c3ccccc3)c(-c3ccccc3)n(Cc3ccccc3)c2ncn1CCCO`, -7.3 (active).
The figure for `Cc1ccc(C)c(N(CC(=O)NCc2ccco2)C(=O)CCC(=O)Nc2ccccn2)c1` is -2.66; for `O=C(Nc1ccc2c(c1)OCCO2)c1ccc(Cl)c(S(=O)(=O)N2CCCCC2)c1` it is -1.46.
